Source: PubChem BioAssay
The list is not random: actives were taken first. Their share in the collection is about 10%.
CCT modulator = High-Throughput Screening for Modulators of Cytosolic Chaperonin Activity | 0.3% of 360,000 active | purified chaperonin ATPase assay, HTRF ADP detection, 30 min | activity change, % (no concentration beside the values), hits read low; in the data active = activity change below about -30%
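TRiC (40 or 20 nM final, by batch activity) in 30 mM Tris pH 7.4, 100 mM KCl, 5 mM MgCl2, 1 mM DTT was treated with compound at 76 uM single dose, then 10 uM ATP, 30 min at 37 °C. ADP was read by HTRF Transcreener.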
G9a inh = qHTS Assay for Inhibitors of Histone Lysine Methyltransferase G9a; Histone-lysine N-methyltransferase EHMT2 (Homo sapiens), Q96KQ7; G9a H3K9 monomethylation, AlphaScreen, 2 h; Potency, µM (doses to about 102 µM), for the others: at the top dose activity, negative = inhibition, most hits filed as inhibitors; 8.8% of 350,000 active; AID 504332, 2011; note: potency is the fitted concentration of half-maximal effect; nearly all actives have a fitted effect of over 75% in size
Target sequence (Q96KQ7 913-1193 limits assumed): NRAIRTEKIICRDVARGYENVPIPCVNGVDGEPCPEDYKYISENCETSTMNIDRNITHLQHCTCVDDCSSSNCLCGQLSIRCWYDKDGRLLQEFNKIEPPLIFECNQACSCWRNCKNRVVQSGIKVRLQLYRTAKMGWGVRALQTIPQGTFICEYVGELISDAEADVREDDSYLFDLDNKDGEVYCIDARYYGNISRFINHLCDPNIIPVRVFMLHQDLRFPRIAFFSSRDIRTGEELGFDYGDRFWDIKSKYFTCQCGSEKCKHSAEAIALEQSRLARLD
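Readings reflect AlphaScreen signal from monomethyl-H3K9 antibody detection. HMT at 20 nM; substrate b-H3K9 500 nM; cofactor SAM 20 uM; 2 h RT reaction; compounds tested as titrations in qHTS with 15 min preincubation.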
VDR inhibitor = Inhibitors of the vitamin D receptor (VDR): qHTS | Vitamin D3 receptor (Homo sapiens), P11473 | VDR-SRC2-3 peptide fluorescence polarization, 2 h | Potency, µM, for inactives: max response, negative = inhibition, hits mostly inhibitors | 0.93% of 400,000 active | AID 504847, 2011; note: potency is the fitted concentration of half-maximal effect
Target sequence (P11473 whole entry, looked up): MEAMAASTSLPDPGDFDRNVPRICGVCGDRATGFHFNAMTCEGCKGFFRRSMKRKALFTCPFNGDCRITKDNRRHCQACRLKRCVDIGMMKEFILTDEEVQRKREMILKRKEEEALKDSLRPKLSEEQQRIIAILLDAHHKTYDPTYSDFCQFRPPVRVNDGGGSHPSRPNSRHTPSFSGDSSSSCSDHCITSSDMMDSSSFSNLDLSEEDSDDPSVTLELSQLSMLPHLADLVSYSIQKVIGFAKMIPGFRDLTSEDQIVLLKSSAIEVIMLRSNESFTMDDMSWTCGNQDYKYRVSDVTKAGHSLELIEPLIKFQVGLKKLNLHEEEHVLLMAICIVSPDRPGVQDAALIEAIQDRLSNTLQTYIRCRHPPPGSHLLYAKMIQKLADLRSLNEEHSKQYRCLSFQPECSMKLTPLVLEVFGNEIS
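Fluorescence polarization assay measuring small-molecule disruption of VDR binding to the coregulator peptide SRC2-3. Compounds were pin-transferred (23 nl) into the reagent mix and incubated 2 h at room temperature before reading.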
MmCpn inh = Inhibitors of TCP-1 ring complex (TRiC) of Methanococcus maripaludis (MmCpn): qHTS | Chaperonin Mm-Cpn (Methanococcus maripaludis) | purified Mm-Cpn ATPase, ADP Transcreener TR-FRET | Potency, µM (series often up to 76.9 µM), inactives show top-dose activity, negative = inhibition, actives largely listed as inhibitors | 0.031% of 330,000 active; note: potency is the fitted concentration of half-maximal effect; nearly all actives have a fitted effect of over 80% in size
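Eu-cryptate anti-ADP/ADP-d2 competition gives a ratio inversely related to ADP. Enzyme at 25 nM was pre-exposed to compound for 10 min, then given 10 uM ATP for 30 min, 37°C throughout.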
PLK1 PBD inh = qHTS for Inhibitors of PLK1-PDB (polo-like kinase 1 - polo-box domain): Primary Screen | Serine/threonine-protein kinase PLK1 (Homo sapiens), P53350 | Plk1 PBD binding of FITC phosphopeptide, fluorescence polarization | Potency, µM, for the others: max response, negative = inhibition, usual class: inhibitors | 2.8% of 360,000 active; note: potency is the fitted concentration of half-maximal effect; series mostly up to about 57 µM; nearly all actives have a fitted effect of over 65% in size
Sfp inh = qHTS Assay for Inhibitors of Bacillus subtilis Sfp phosphopantetheinyl transferase (PPTase) | 4'-phosphopantetheinyl transferase ffp (Bacillus subtilis), Q9F4F7 | Biochemical Sfp PPTase activity, qHTS | 3.5% of 310,000 active | Potency, µM, without a hit: largest response in the series, negative = inhibition, actives largely listed as inhibitors;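 note: the enzyme is Sfp with the accession as filed and its product quenches rhodamine fluorescence; potency is the fitted concentration of half-maximal effect; 0% = enzyme reaction without inhibitor and -100% = no enzyme wells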
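After 15 min at room temperature with compound, 15 nM Sfp received 5 uM rhodamine-CoA plus 12.5 uM BHQ-2-ybbR (50 mM Hepes pH 7.6, 10 mM MgCl2). Rate came from the fluorescence difference over 30 min, ex 525/em 598 nm.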
The depositor's hits bear a star; [ ] = remark or other dose. Unless noted, calls come from the whole dose curve; as a rule, active = well fitted curve in the direction sought with a large enough effect; inconclusive = small, poorly fitted or top-dose-only effect, or another doubt; inactive = no such curve, though single readings can be large; an effect the other way counts as inactive or inconclusive. Unless noted, % is set by controls: 0 for no effect and ±100 for the full control effect.

What do the screens show for `Cc1ccccc1OCc1nnc(SCC(=O)NC2CCCCC2)o1`?
CCT modulator: 0.8; G9a inh: 50.1µM*; VDR inhibitor: 12.6%; MmCpn inh: -8.7%; PLK1 PBD inh: inconclusive; Sfp inh: -12.6%

What do the screens show for `COc1ccc(CN=C2NN=C(c3ccccc3)CS2)cc1`?
CCT modulator: -2.5; G9a inh: 35.5µM*; VDR inhibitor: -29.5%; MmCpn inh: -2.2%; PLK1 PBD inh: inconclusive; Sfp inh: 44.7µM*

What do the screens show for `COc1ccccc1N1CCN(C(=O)C(CCSC)NS(=O)(=O)c2ccc3c(c2)oc(=O)n3C)CC1` (configuration not stated)?
G9a inh: 16.3%[59 µM]; VDR inhibitor: 2.2%

Results for CC(C)Oc1ccc(C(=O)N/N=C/c2ccc(-c3ccc(S(=O)(=O)Nc4ncccn4)cc3)o2)cc1 ?
CCT modulator: -7.7; G9a inh: 50.1µM*; VDR inhibitor: -2.9%; MmCpn inh: 0.3%; PLK1 PBD inh: inconclusive; Sfp inh: 79.4µM*

Results for O=C(NC(=S)Nc1cc(Cl)ccc1N1CCOCC1)c1ccc(-c2cccc(Cl)c2)o1 ?
CCT modulator: -2.8; G9a inh: 13.0%[59 µM]; VDR inhibitor: -11.9%; MmCpn inh: -2.4%; PLK1 PBD inh: -6.0%; Sfp inh: -3.3%

Results for Cc1cccc2c1N(CCCOc1ccc(C(C)(C)C)cc1)C(=O)C2=O ?
CCT modulator: -1.2; G9a inh: 10µM*; VDR inhibitor: 39.8µM*; MmCpn inh: 2.1%; PLK1 PBD inh: inconclusive; Sfp inh: inconclusive

How did Cc1ccc(Cl)cc1N1C(=O)N(Cc2ccc(C#N)cc2)c2ccccc2S1(=O)=O do in these assays?
G9a inh: 7.8%[59 µM]; VDR inhibitor: 9.4%

Results for O=C(CCN1Cc2ccccc2C1)c1ccc2c(c1)OCCO2 ?
CCT modulator: -1.8; G9a inh: 8.91µM*; VDR inhibitor: -88.7%; MmCpn inh: -6.1%; PLK1 PBD inh: 23.8µM*; Sfp inh: inconclusive

Results for CC(=O)OCC1OC(c2ccc(C(C)=O)cc2)C=CC1OC(C)=O (configuration not stated) ?
Sfp inh: 5.9%

What do the screens show for `Cc1cc(C)n(/N=C/c2c[nH]c3ccccc23)c(=O)c1`?
CCT modulator: -4.1; G9a inh: 2.7%; VDR inhibitor: -8.7%; MmCpn inh: 0.6%; PLK1 PBD inh: -18.1%; Sfp inh: 6.5%

Results for O=c1cc(O)c(-c2ccccc2Cl)c(Cl)[nH]1 ?
CCT modulator: -2.3; G9a inh: 4.0%[12.7 µM]; VDR inhibitor: -3.0%; MmCpn inh: -3.2%; PLK1 PBD inh: 0.4%; Sfp inh: 89.1µM*

What do the screens show for `COc1ccc(OC)c(NC(=O)Cn2c(=O)n(-c3ccc(Cl)cc3)c(=O)c3c(C)c(C)sc32)c1`?
G9a inh: 5.3%[59 µM]; VDR inhibitor: -6.7%

Results for Cc1cc(NC(=O)CSc2nnc(-c3ccncc3)n2N)ccc1Br ?
CCT modulator: -0.7; G9a inh: 35.5µM*; VDR inhibitor: -17.5%; MmCpn inh: -2.2%; PLK1 PBD inh: -22.4%; Sfp inh: -27.2%

Results for COC(=O)/C(C#N)=C/c1ccc(OC(=O)c2ccccn2)cc1 ?
CCT modulator: -0.6; G9a inh: 7.94µM*; VDR inhibitor: -18.9%; MmCpn inh: -17.8%; PLK1 PBD inh: -12.3%; Sfp inh: 14.1µM*

How did CC(C)NC(=O)c1ccc(CSCc2ccccc2Cl)o1 do in these assays?
CCT modulator: 1.4; G9a inh: -4.4%; VDR inhibitor: -13.7%; MmCpn inh: 0.9%; PLK1 PBD inh: -8.1%; Sfp inh: 8.4%

Results for COc1ccc(Cl)cc1NC(=O)CCCS(=O)(=O)c1nc(-c2ccc(OC)c(OC)c2)cc(C(F)(F)F)n1 ?
G9a inh: -23.4%[59 µM]; VDR inhibitor: inconclusive

How did CCCC1S/C(=N/N=C/c2ccco2)NC1=O (configuration not stated) do in these assays?
CCT modulator: 1.0; G9a inh: -5.5%[59 µM]; VDR inhibitor: 9.9%; MmCpn inh: 1.2%; PLK1 PBD inh: 0.8%; Sfp inh: -5.2%

What do the screens show for `O=C(O)c1cc(S(=O)(=O)Nc2cc(Cl)ccc2Oc2ccccc2)ccc1O`?
CCT modulator: 0.5; G9a inh: 15.8µM*; VDR inhibitor: -6.6%; MmCpn inh: 2.7%; PLK1 PBD inh: inconclusive

What do the screens show for `CCOc1cc(C2c3c(oc4ccccc4c3=O)C(=O)N2Cc2ccc3c(c2)OCO3)ccc1O` (configuration not stated)?
G9a inh: 4.0%[59 µM]; VDR inhibitor: 7.1%

What do the screens show for `CCCCn1c(CNC(=O)C23CC4CC(CC(C4)C2)C3)nnc1SCC(=O)Nc1ccccc1`?
G9a inh: -5.9%[59 µM]; VDR inhibitor: 6.9%

What do the screens show for `CCOC(=O)C1CCCN(c2c(C(=O)c3ccc(C)cc3)cnc3ccc(OCC)cc23)C1` (configuration not stated)?
G9a inh: 1.41µM*; VDR inhibitor: -11.0%

What do the screens show for `O=C(NCc1ccc2[nH]c3c(c2c1)CCCC3)c1ccc(S(=O)(=O)N2CCCCC2)cc1`?
CCT modulator: 1.3; G9a inh: 70.8µM*; VDR inhibitor: -13.7%; MmCpn inh: -3.3%; PLK1 PBD inh: -16.6%; Sfp inh: 7.7%

What do the screens show for `O=C(c1ccco1)N1CCN(Cc2ccccc2Br)CC1`?
CCT modulator: -2.4; G9a inh: 20µM*; VDR inhibitor: -10.9%; MmCpn inh: -0.2%; PLK1 PBD inh: -11.9%; Sfp inh: inconclusive

Results for Cc1nc(-n2nc(C)c(Cc3ccc(Cl)cc3)c2C)sc1C(=O)N1CCC(C)CC1 ?
G9a inh: -3.7%[59 µM]; VDR inhibitor: 2.6%

What do the screens show for `CCOc1ccc2c(c1)NC(c1ccc(OCC)c(OCC)c1)=NC(c1ccc(F)cc1)=N2`?
G9a inh: 11.2µM*; VDR inhibitor: 5.0%

Results for O=C(Nc1nnc(S(=O)(=O)N2CCCCC2)s1)c1ccc(F)cc1 ?
G9a inh: 14.1µM*; VDR inhibitor: 7.0%

How did O=C(O)c1cccc(/C=C2/C[C@@H]3[C@@H](/C=C/[C@@H](O)C4CCCCC4)[C@H](O)C[C@@H]3O2)c1 do in these assays?
VDR inhibitor: -8.0%; Sfp inh: -4.2%

Results for CC(=O)c1ccc(NC(=O)c2cc(C)nc3c2c(C)nn3-c2ccc(C)cc2)cc1 ?
G9a inh: -9.3%[59 µM]; VDR inhibitor: -0.8%
